TDP1 cell noCPT – qHTS for Inhibitors of human tyrosyl-DNA phosphodiesterase 1 (TDP1): qHTS in cells in absence of CPT. DT40 Tdp1-/- hTDP1 cells, no CPT, ATP luminescence, 48 h. Potency, µM (doses to about 46.2 µM), most hits filed as inhibitors. hit rate 15% among 420,000; further: nearly all actives have a fitted effect of over 55% in size
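Chicken DT40 Tdp1-/- cells stably complemented with human TDP1 were seeded at 400 cells/well with DMSO in place of 20 nM camptothecin. After compound pinning, cells grew at least 48 hr at 37 °C; viability read by CellTiter-Glo luminescence.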
DT40 TDP1 CPT – growth inhibition of DT40 Tdp1-/-;hTDP1 cells with camptothecin (screen for TDP1 inhibitors); chicken DT40 Tdp1-/-;hTDP1 cells + 20 nM CPT, ATP luminescence, 48 h; Potency, µM (top dose mostly 46.2 µM), usual class: inhibitors; hit rate 12% among 420,000; AID 686979; further: nearly all actives have a fitted effect of over 55% in size
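Chicken DT40 Tdp1-/- cells complemented with human TDP1, 400 cells/well, exposed to compounds plus 20 nM camptothecin for at least 48 h at 37 C; viability read as ATP content by CellTiter-Glo luminescence.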
ClpP mod – qHTS Assay for Activators of ClpP; purified B. subtilis ClpP, FRET peptide cleavage, 20 min; Potency, µM (highest dose often 57.5 µM); hit rate 1.9% among 340,000; active means well fitted falling curve with a large enough effect; inconclusive means small, poorly fitted or top-dose-only effect; inactive means no such curve, though single readings can be large or run the other way; further: the source files actives as falling curves though it sought activators and does not explain the sign; nearly all actives have a fitted effect of over 65% in size
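ClpP 10 microg/mL final, pH 8 Tris/KCl buffer with BSA, glycerol, Tween-20; compound pinned in; FRET-FV substrate; RT 20 min; Ex320/Em430; ΔFRET vs ADEP 5.8 microM, DMSO, no enzyme.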
TDP1 inh – inhibitors of human tyrosyl-DNA phosphodiesterase TDP1; Q9NUW8; hit rate 0.28% among 350,000; AID 485290; recombinant TDP1, AlphaScreen DNA substrate cleavage; Potency, µM (doses to about 130 µM), actives largely listed as inhibitors; further: nearly all actives have a fitted effect of over 40% in size
Target sequence (Q9NUW8 whole entry, looked up): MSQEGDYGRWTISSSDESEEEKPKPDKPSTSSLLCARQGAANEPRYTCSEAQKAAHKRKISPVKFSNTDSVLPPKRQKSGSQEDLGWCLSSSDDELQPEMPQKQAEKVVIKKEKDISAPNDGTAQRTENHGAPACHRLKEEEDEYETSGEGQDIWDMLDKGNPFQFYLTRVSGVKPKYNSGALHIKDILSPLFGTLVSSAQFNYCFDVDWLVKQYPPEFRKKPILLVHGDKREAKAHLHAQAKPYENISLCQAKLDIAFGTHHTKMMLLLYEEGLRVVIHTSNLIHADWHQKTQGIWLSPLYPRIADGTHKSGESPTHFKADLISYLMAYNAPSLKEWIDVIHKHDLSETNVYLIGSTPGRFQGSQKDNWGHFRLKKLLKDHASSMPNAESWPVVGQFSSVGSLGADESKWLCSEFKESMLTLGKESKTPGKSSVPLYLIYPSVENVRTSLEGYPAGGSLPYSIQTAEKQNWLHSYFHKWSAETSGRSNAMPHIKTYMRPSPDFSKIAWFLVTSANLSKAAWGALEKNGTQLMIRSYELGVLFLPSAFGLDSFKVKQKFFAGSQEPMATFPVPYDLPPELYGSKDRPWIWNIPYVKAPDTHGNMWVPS
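Steps: enzyme plus compound, 15 min RT; add biotin/phosphotyrosine-FITC oligonucleotide (15 nM final), react 5 min; add donor/acceptor beads (10 ug/ml final), 10 min; read AlphaScreen. Tdp1 at 1 nM final.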
Hits are given with their value; i = inactive; ? = inconclusive; nt = not tested or not shown; [ ] = dose if it differs, or a comment. Hits are enriched below; roughly 17% of the tested compounds scored in any of these assays. Unless noted, the call rests on the fitted dose curve; in most records, active means well fitted curve in the direction sought with a large enough effect; inconclusive means small, poorly fitted or top-dose-only effect, or another doubt; inactive means no such curve, though single readings can be large; an effect the other way counts as inactive or inconclusive.

SMILES	TDP1 cell noCPT	DT40 TDP1 CPT	ClpP mod	TDP1 inh
COc1ccc(Cl)cc1NC(=O)COc1cccc2c(=O)n(C)ccc12	?	i	i	i
Cc1ccc(NC(=O)C2CCCN(S(=O)(=O)c3c(C)n[nH]c3C)C2)c(C)c1 (centres undefined)	i	i	i	i
O=C(CCCCCNC(=O)c1ccccc1Br)N=Nc1c(O)[nH]c2ccccc12	?	21µM	i	?
COC(=O)c1ccc(Oc2nc(Nc3ccc(C)c(C)c3)nc(N(C)C)n2)cc1	17.8µM	11.2µM	i	i
CC1(Cc2ccc3ccccc3n2)C(=O)Nc2ccc(OC(F)(F)F)cc21 (centres undefined)	?	?	i	nt
COC(=O)c1ccc2[nH]ccc2c1	?	?	i	nt
O=C(CSc1ncnc2ccccc12)c1ccc2c(c1)OCCO2	18µM	18µM	i	i
CCCCCCN1CCN(C2CN(Cc3cn(Cc4ccc(Cl)cc4)nn3)S(=O)(=O)C2)CC1 (centres undefined)	16µM	23µM	i	nt
Cc1ccc(C(C)C)c(OCC(=O)Nc2ccccc2N2CCN(C)CC2)c1	15µM	?	i	i
CCOc1ccc(C(=O)Nc2cccc(-c3ccc(N4CCOCC4)nn3)c2)cc1OCC	10µM	?	i	nt
O=C(Nc1ccccn1)C1CCN(c2ncnc3c2nc2n3CCCCC2)CC1	?	2.31µM	i	i
CCOc1ccc(NC(=O)CSc2nccn(-c3ccc4c(c3)OCCO4)c2=O)cc1	14.6µM	i	i	i
O=C(COC(=O)C12CC3CC(CC(Br)(C3)C1)C2)Nc1ccc2[nH]c(=O)[nH]c2c1	i	i	i	nt
O=C1CN(C(=O)COc2ccc(Cl)cc2Cl)C(c2ccc(F)cc2)c2cc(F)ccc2N1 (centres undefined)	?	21µM	i	i
CCS(=O)(=O)N1CCC(C(=O)N2CCN(Cc3ccccc3)CC2)CC1	i	i	nt	i
OCCN1CCN(Cc2ccc3c(c2)CN(Cc2cccc4ncccc24)CCO3)CC1	?	i[9.04 µM]	nt	nt
CCCCCCNC(=O)CC(c1ccccc1)c1cc(Br)ccc1O (centres undefined)	26µM	?	i	i
CCN(C(=O)c1ccco1)c1nc(CC(=O)Nc2ccc(Cl)cc2)cs1	16.4µM	?	i	i
O=C(Cc1ccc(Br)cc1)Nc1cccc(S(=O)(=O)N2CCOCC2)c1	i	i	i	i
Cc1ccc(CSc2nc3cccnc3n2Cc2ccc(C(=O)NCCc3cccs3)cc2)cc1	18µM	18µM	i	i
Cc1ccc(O)c(NC(=O)C2CC(c3c(F)cccc3Cl)=NO2)c1 (centres undefined)	?	i	i	i
C=CCN1C[C@H](C(=O)N(CCCN(C)C)C(=O)NCC)C[C@@H]2c3cccc4[nH]cc(c34)C[C@H]21	i	i	nt	nt
Cc1cccc2cc(C#N)c(NCCCNS(=O)(=O)c3ccc(Cl)cc3)nc12	?	18µM	?	nt
COc1cccc(NC(=O)COC(=O)CNC(=O)C2CCCCC2)c1	i	i	i	i
CC(C)(C)C1CCc2c(sc(NC(=O)Cn3nnc(-c4cccc(C(F)(F)F)c4)n3)c2C#N)C1 (centres undefined)	i	i	i	i
CCc1ccc(NC(=O)CSc2nc3n[nH]c(C)c3c(=N)n2-c2ccc(C)cc2)cc1	3.7µM	6.5µM	?	i
COc1ccc(-n2cnc(=S)[nH]c2=S)cc1	0.33µM	0.58µM	nt	nt
O=S(=O)(c1ccc(F)c(F)c1)N1CCN(S(=O)(=O)c2cccs2)CC1	i	i	i	i
COc1ccc(C2CN=NC2C(=O)c2ccccc2)cc1 (centres undefined)	?	i	i	nt
COc1ccc(C(=O)Nc2nc3c(s2)Cc2c(Br)ccc(OC)c2-3)cc1OC	?	?	i	i

Assay outcomes deposited in PubChem by National Center for Advancing Translational Sciences (NCATS).
